CYP2C19 activ = activators of human cytochrome P450 2C19; P33261; recombinant CYP2C19, luciferin-H EGE luminescence; stronger effect = higher value; 0 = fully inhibited enzyme, 1 = untreated enzyme; activation factor at 5 µM; 96,000 tested, under 10 active; AID 1025;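 active means activation factor of at least 2 at 5 µM in the primary screen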;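 further: 0 = wells with 2.5 mM tranylcypromine and 1 = vehicle-only wells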
Target sequence (P33261 whole entry, looked up): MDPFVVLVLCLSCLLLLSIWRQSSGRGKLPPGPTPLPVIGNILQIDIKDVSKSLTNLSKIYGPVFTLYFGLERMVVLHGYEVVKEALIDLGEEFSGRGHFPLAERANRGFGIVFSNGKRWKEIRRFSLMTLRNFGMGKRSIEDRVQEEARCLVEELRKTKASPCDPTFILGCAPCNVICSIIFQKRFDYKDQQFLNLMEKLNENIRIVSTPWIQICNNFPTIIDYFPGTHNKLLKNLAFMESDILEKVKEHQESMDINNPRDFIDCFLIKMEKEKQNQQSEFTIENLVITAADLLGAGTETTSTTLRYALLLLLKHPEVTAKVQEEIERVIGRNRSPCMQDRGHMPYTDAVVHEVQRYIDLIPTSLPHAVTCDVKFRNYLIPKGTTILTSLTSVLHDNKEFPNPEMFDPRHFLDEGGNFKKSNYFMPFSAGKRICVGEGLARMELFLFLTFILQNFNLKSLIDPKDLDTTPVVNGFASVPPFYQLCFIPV
CYP2C9 inhib = blocks human cytochrome P450 2C9. 96,000 compounds, 20% hits. inhibition, % at 5 µM. CYP2C9 Supersomes, luciferin-H conversion, luminescence. P11712;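 active means blocking of liver enzyme CYP2C9 beyond about 50% at 5 µM, limit read from the data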
CYP2C19 inh = human CYP2C19 inhibition; inhibition, % at 5 µM; CYP2C19 Supersomes, luciferin-H EGE luminescence, 30 min; 96,000 compounds, 21% hits; P33261;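 active means CYP2C19 inhibition above a set limit at 5 µM in the primary screen, cut at about 50% in these data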;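 further: plate controls were negative control wells for no effect and 2.5 mM tranylcypromine positive control for full effect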
PostGolgi ctrl = inhibits growth of the yeast control strain | efflux-deficient yeast background strain, growth absorbance A615, 16 h | inhibition, % at 10 µM | 98,000 compounds, 5% hits
CYP2C9 act = CYP2C9 (human) activation; recombinant CYP2C9, luciferin-H conversion, luminescence; stronger effect = higher value; factor 1 = untreated enzyme, 0 = blocked; activation factor at 5 µM; 96,000 compounds, 1.4% hits;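 active means activation factor of 2 or more for CYP2C9 at a 5 µM dose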;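 further: 0 = sulfaphenazole-blocked wells and 1 = vehicle-only wells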
PostGolgi yeast = growth inhibition of a yeast mutant, post-Golgi transport screen. post-Golgi transport phenotypic cell assay. 98,000 compounds, 0.9% hits. inhibition, % at 10 µM;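 further: yeast cells grown in 1536-well plates; yeast grown about 18 h at 30C before absorbance read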
An asterisk follows results filed as active; . = no result given. Rows were chosen to be rich in hits. Some 32% of all compounds tested hit in one or more screens of this group. Unless noted, no stated cut-off is given here; in the data, active means inhibition above about 30%; inactive means the rest.

SMILES	CYP2C19 activ	CYP2C9 inhib	CYP2C19 inh	PostGolgi ctrl	CYP2C9 act	PostGolgi yeast
Cc1nn(-c2ccccc2)c2nc(N)c(C#N)c(-c3ccc(F)cc3)c12	1	84*	2	23	0.2	4
Cc1cc(=O)oc2ccc(OCC(=O)N3CCc4ccccc43)cc12	0.8	72*	15	0	0.3	-1
Cc1nc2cc(CO)ccc2n1C	1	-6	4	-5	1.1	0
CCOc1ccc(-c2nnn(CC(=O)NCc3cccs3)n2)cc1	0.6	8	44	-4	0.9	-17
COc1ccccc1NC(=O)CN(Cc1ccco1)C(=O)c1ccc(-n2nc(C)cc2C)cc1	0.9	94*	11	8	0.1	2
CN1CC(=O)N/C1=N\C(=O)Nc1ccc2c(c1)N(C)C(=O)CS2	0.9	33	6	-2	0.7	0
COc1ccc(Cl)cc1NC(=O)CC(C)c1ccccc1 (stereo not drawn)	0.2	-296	85*	16	4*	5
CCOc1ccc(OCC)c(NC(=O)c2ccc(CNc3c(N4CCOCC4)c(=O)c3=O)cc2)c1	0.8	26	21	1	0.7	5
Cc1cc(C)n(CC(O)Cn2c3ccccc3c3ccccc32)c(=O)n1 (stereo not drawn)	0.2	72*	84*	29	0.3	-5
Cc1c(C(=O)OCC2CCCO2)[nH]c2c1C(=O)CC(c1ccco1)C2 (stereo not drawn)	0.3	92*	69*	10	0.1	-3
CC1CCC(NC(=O)c2ccc3nc[nH]c3c2)CC1 (stereo not drawn)	0.7	14	34	-5	0.9	2
O=C(c1ccccc1)c1cncc(Br)c1	0.9	7	11	2	0.9	3
CCC(C)NC(=O)c1c(N)n(/N=C/c2ccccn2)c2nc3ccccc3nc12 (stereo not drawn)	0.8	25	23	37*	0.7	1
Cc1cccc(/C=C2\CS/C(=C\c3cccc(C)c3)C2=O)c1	1	-28	1	0	1.3	-8
Cc1cc(C)cc(N(CC(=O)N2CCC(C)CC2)S(=O)(=O)c2ccccc2)c1	0.9	50	13	13	0.5	6
COC(=O)c1sccc1-c1ccc(C(=O)Nc2ccccc2)o1	0.8	16	15	19	0.8	-1
Cc1occc1-c1nnc(SCC(=O)c2cc3ccccc3oc2=O)o1	0.8	90*	19	19	0.1	10
Cc1noc(C)c1CSc1ncnc2sc3c(c12)CCC3	0.8	11	24	.	0.9	.
N#CC1(c2ccccc2)CCCN1C(=O)c1ccc(Br)cc1 (stereo not drawn)	0.4	60*	64*	6	0.4	0
CC(=O)COC(=O)CCc1nc2ccccc2[nH]c1=O	0.9	14	11	22	0.9	10
c1ccc(-c2nc(NC3CC3)nc(-n3ccnc3)n2)cc1	0.9	18	11	10	0.8	-7
CC(=O)c1ccc(NC(=O)CSC(C)C)cc1	0.9	6	9	-3	0.9	19
O=S(=O)(Cc1cccc(F)c1)c1c[nH]c2ccccc12	0	81*	100*	3	0.2	1
Cc1[nH]c2ccccc2c1/C=N/Nc1nc(Nc2ccc(F)cc2)nc(N2CCOCC2)n1	1	-25	1	26	1.3	-2
CCn1cc(C(=O)NC2CCc3ccccc32)c(=O)c2ccc(C)nc21 (stereo not drawn)	0.8	-6	24	28	1.1	-1
SMILES	CYP2C19 activ	CYP2C9 inhib	CYP2C19 inh	PostGolgi ctrl	CYP2C9 act	PostGolgi yeast
COc1ccc(OC)c(NC(=O)CSc2nnc(CNc3ccc(C)cc3C)o2)c1	0.2	-24	81*	17	1.2	11
CCOc1ccc(C2CC(c3cccc(OC)c3OC)n3nnnc3N2)cc1Cl (stereo not drawn)	0	89*	98*	-1	0.1	-1
O=S(=O)(CCOc1ccccc1)c1nc2ccccc2[nH]1	0.3	17	73*	10	0.8	0
O=C(c1cc(-c2ccncc2)nc2ccccc12)N1CCN(c2ccccn2)CC1	0.6	85*	39	8	0.1	11
O=C1/C(=C/c2cccc(F)c2)CSc2sccc21	0.7	54*	26	10	0.5	0
O=C(Nc1cccc2c1CCCC2)c1cc([N+](=O)[O-])ccc1Cl	0.8	16	24	9	0.8	-5
CCc1nnc(NC(=O)c2cc3ccccc3oc2=O)s1	1.2	-18	-17	8	1.2	5
CCC(C)N1CC(O)=C(c2nc3ccccc3[nH]2)C1=N (stereo not drawn)	0.2	38	84*	14	0.6	0
CN1/C(=C\C(=O)c2ccco2)C(C)(C)c2ccccc21	0.8	56*	25	23	0.4	8
Cc1ccc(S(=O)(=O)N2CC3(C)CN(S(=O)(=O)c4ccc(C)cc4)CC(C)(C2)C3)cc1	0.9	32	13	-4	0.7	8
O=C(CSc1nc(Nc2ccccc2)nc(N2CCOCC2)n1)Nc1ccc2c(c1)OCCO2	0.4	60*	61*	14	0.4	11
CCCCC1CCC(c2nc(-c3ccccn3)no2)CC1 (stereo not drawn)	1.1	-8	-7	38*	1.1	-6
O=C(CSc1nnc2c(n1)[nH]c1ccccc12)Nc1ccc2c(c1)OCO2	1	64*	5	4	0.4	7
CC(=O)/C=N/Nc1ccccc1	1.1	60*	-6	8	0.4	21
COC(=O)Cn1cc(C(=O)C2CC2)c2ccccc21	0.8	7	17	1	0.9	2
O=C(CCC(=O)c1cccs1)NC(c1ccccc1)c1ccccc1	0.3	55*	74*	21	0.5	1
CC1CC(NC(=O)c2ncn[nH]2)CC(C)(C)C1 (stereo not drawn)	0.8	-8	16	5	1.1	-3
COc1cc(CN(C)CCc2ccccn2)cc(OC)c1OC	1	0	3	7	1	-1
O=C(NCCc1ccccc1)C1CCN(S(=O)(=O)c2cccnc2)CC1	0.7	27	34	-2	0.7	-7
CC(=O)C1=C(C)OC(N)=C(C#N)C1c1cc2cc(C)c(C)cc2nc1Cl (stereo not drawn)	0.1	25	87*	7	0.8	-2
COc1cccc(-n2c(C)nnc2SCC(=O)Nc2ccccc2N2CCOCC2)c1	0.4	77*	63*	-8	0.2	-4
CCOC(=O)c1cccc(C(=O)OCC)n1	1.1	-3	-15	6	1	-4
CC1CCN(S(=O)(=O)c2ccc(NC(=O)Cc3ccccc3)cc2)CC1	0.2	92*	78*	39*	0.1	-6
COc1ccc(OC)c(C2CC(=O)c3c([nH]c(C(=O)OCC4CCCO4)c3C)C2)c1 (stereo not drawn)	0.6	66*	36	19	0.3	1

Screens from PubChem.
